Results filed as inconclusive are left out. Where a call stands in place of a potency, no number is given. Calls of active or inactive are those of the source. Calls follow the shape of the dose curve; as a rule, active = well fitted curve in the direction sought with a large enough effect; inconclusive = small, poorly fitted or top-dose-only effect, or another doubt; inactive = no such curve, though single readings can be large; an effect the other way counts as inactive or inconclusive.
Assays:
[1] = system: NAD(P)H diaphorase (Clostridium kluyveri); experiment: Diaphorse counterscreen qHTS: Assay Interference Panel against the NCATS CANVASS Library (AID 1347362)
Method in brief: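 Counterscreen for coupling-enzyme interference: resorufin fluorescence from resazurin/NADH turnover, read after 5 min at room temperature. Compounds were tested over an 11-point series after 15 min dark preincubation with diaphorase in PBS-Tween.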

[2] = target: Luciferin 4-monooxygenase (Photinus pyralis) (UniProt P08659); experiment: Firefly luciferase counterscreen qHTS: Assay Interference Panel against the NCATS CANVASS Library (AID 1347363); also: series mostly up to about 57 µM
Sequence of Luciferin 4-monooxygenase (Photinus pyralis) (P08659 whole entry, looked up): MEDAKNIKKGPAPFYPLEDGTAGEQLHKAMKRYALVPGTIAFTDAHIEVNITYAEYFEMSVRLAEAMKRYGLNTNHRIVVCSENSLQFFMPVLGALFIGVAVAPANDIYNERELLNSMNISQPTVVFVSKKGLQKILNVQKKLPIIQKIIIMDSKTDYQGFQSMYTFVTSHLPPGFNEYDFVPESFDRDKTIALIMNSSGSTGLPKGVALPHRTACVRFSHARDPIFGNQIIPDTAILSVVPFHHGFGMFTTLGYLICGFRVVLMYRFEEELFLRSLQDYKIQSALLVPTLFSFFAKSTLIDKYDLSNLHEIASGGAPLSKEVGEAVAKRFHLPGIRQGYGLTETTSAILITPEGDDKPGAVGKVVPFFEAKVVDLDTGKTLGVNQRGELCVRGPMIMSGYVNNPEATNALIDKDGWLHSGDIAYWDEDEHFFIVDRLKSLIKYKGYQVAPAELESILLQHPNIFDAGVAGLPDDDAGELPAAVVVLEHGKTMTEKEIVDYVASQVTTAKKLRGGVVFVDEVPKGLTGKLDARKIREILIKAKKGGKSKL
Method in brief: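 Luminescence inhibition readout: compounds (11-point qHTS) sat 15 min at room temperature with substrate mix (0.013 mM luciferin and ATP), then firefly luciferase was added and signal read 5 min later.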

[3] = KB-8-5-11 Cancer Cell Toxicity qHTS against the NCATS CANVASS Library (AID 1347364); also: series mostly up to about 46 µM; nearly all actives have a fitted effect of over 75% in size
Method in brief: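 Luminescent ATP signal (CellTiter-Glo, 10 min at room temperature) measured cell survival of KB-8-5-11 after 72 hr compound treatment. For confirmation, the cells were also grown with 1uM tariquidar.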

[4] = SDT Cancer Cell Toxicity qHTS against the NCATS CANVASS Library (AID 1347365);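 also: SDT canine glioma cells 500 per well in 1536 well plates; series mostly up to about 46 µM; nearly all actives have a fitted effect of over 60% in size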
Method in brief: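 Canine SDT glioma cell toxicity was scored by ATP-dependent luminescence after a 72 hr incubation with an 11-point compound series.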

[5] = KB-3-1 Cancer Cell Toxicity qHTS against the NCATS CANVASS Library (AID 1347366); also: series mostly up to about 46 µM; nearly all actives have a fitted effect of over 75% in size
Method in brief: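 KB-3-1 cells (500/well) in DMEM with 10% FBS were exposed to compounds for 72 h at 37C. Viability was read by CellTiter-Glo luminescence.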

[6] = qHTS for ATAD5 Agonist screened against the NCATS CANVASS Library (AID 1347367);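 also: luciferase reporter driven by ATAD5 which rises upon DNA damage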
Method in brief: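 Luciferase reporter under ATAD5 control, stably integrated in HEK293T cells (2000/well). Compounds (11 points) incubated 16 h at 37C; viability read first by CellTiter-Fluor, then luminescence reporting ATAD5 activation. MMS positive control.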

[7] = G06 Cancer Cell Toxicity qHTS against the NCATS CANVASS Library (AID 1347368); also: series mostly up to about 46 µM; nearly all actives have a fitted effect of over 60% in size
Method in brief: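 Quantitative HTS in G06 cells (dog glioma): 72 hr treatment, 11 concentrations, then ATP-based luminescent viability readout; bortezomib 0.1 nM–4.6 uM final as reference.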

[8] = MCF7 Cancer Cell Toxicity qHTS against the NCATS CANVASS Library (AID 1347369); also: series mostly up to about 46 µM
Method in brief: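 MCF7 cells (500/well) were exposed 72 h at 37 °C to compounds in an 11-point series. Viability was read as ATP content by CellTiterGlo luminescence.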

[9] = qHTS for ATAD5 Antagonist screened against the NCATS CANVASS Library (AID 1347370);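 also: HEK293T cells carrying an ATAD5 luciferase reporter co-treated with 10 µM 5-fluorouridine; series mostly up to about 46 µM; nearly all actives have a fitted effect of over 65% in size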
Method in brief: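 HEK293T-ATAD5 luc reporter, 2000 cells/well; 5hr attach; cpd + 10 uM 5-FUrd; 16hr 37C, 5% CO2. Readouts: CellTiter-Fluor fluorescence (1hr), then Amplite luciferase luminescence (30min RT).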

[10] = J3T Cancer Cell Toxicity qHTS against the NCATS CANVASS Library (AID 1347371);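 also: J3T is a canine glioma cancer cell line seeded at 500 cells per well; series mostly up to about 46 µM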
Method in brief: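 ATP-based cytotoxicity in canine J3T cells: 72 hr exposure at 37C, 11-point titration, CellTiterGlo luminescent detection.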

[11] = target: Nuclear receptor subfamily 1 group I member 3 (Homo sapiens) (UniProt Q14994); experiment: qHTS for Constitutive Androstane Receptor (CAR) Antagonist screened against the NCATS CANVASS Library (AID 1347372);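 also: cells stimulated with 50 nM CITCO agonist so inhibition reflects antagonism; series mostly up to about 46 µM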
Sequence of Nuclear receptor subfamily 1 group I member 3 (Homo sapiens) (Q14994 whole entry, looked up): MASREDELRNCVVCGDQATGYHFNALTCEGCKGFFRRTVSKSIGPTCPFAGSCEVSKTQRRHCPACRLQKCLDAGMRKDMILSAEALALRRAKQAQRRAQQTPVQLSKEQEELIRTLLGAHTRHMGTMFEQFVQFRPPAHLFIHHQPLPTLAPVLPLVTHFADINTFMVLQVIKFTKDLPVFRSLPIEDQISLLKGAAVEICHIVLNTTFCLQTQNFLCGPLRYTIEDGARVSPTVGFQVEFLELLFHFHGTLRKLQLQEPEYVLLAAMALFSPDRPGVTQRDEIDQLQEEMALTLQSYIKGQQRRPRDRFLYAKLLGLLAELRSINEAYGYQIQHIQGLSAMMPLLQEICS
Method in brief: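 Antagonist mode: compound added alongside 50 nM CITCO to HepG2-hCAR-CYP2B6 reporter cells, 24hr at 37C. Viability by CellTiter-Fluor fluorescence, then CAR-driven luciferase by ONE-Glo luminescence.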

[12] = target: Nuclear receptor subfamily 1 group I member 3 (Homo sapiens) (UniProt Q14994); experiment: qHTS for Constitutive Androstane Receptor (CAR) Agonist screened against the NCATS CANVASS Library (AID 1347373);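 also: every well also contained 1.5 µM PK11195 alongside the test compound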
Method in brief: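 In an 11-point concentration series, compounds were incubated 24hr with HepG2 cells carrying hCAR and a CYP2B6-2.2kb reporter, with PK11195 at 1.5uM final. A CellTiter-Fluor viability read preceded the ONE-Glo luminescence read.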

[13] = 10-beta competent E. coli microbial cell viability qHTS against the NCATS CANVASS Library (AID 1347376); also: series mostly up to about 46 µM
Method in brief: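 Overnight 37C exposure of 10-beta E. coli (0.2 OD) to an 11-point concentration series; ATP-based luminescence after 20 min room-temperature reagent incubation; daunomycin as control.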

[14] = DH5-alpha competent E. coli microbial cell viability qHTS against the NCATS CANVASS Library (AID 1347377); details: outcome: dose series up to 46.1 µM
Method in brief: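 Overnight incubation at 37C, 5% CO2 of E. coli DH5-alpha (diluted to 0.2 OD) with compounds precedes BacTiter-Glo addition. Luminescence, acquired after 20 min at room temperature, reflects viable-cell ATP.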

[15] = qHTS for H2AX Agonists against the NCATS CANVASS Library (AID 1347378)
Method in brief: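 CHO-K1 cells (1000/well, overnight at 37C) exposed to compounds at several concentrations for 3 hr at 37C, 0.76% DMSO final. Lysates read by TR-FRET (phospho-H2AX S139 Eu-cryptate antibody / H2AX-d2 antibody) after 24 hr at room temperature; 665/615 nm ratio.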

[16] = qHTS for Inflammasome Signaling Inhibitors: IL-1-beta AlphaLISA screen against the NCATS CANVASS Library (AID 1347379);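 also: human THP-1 cells primed with LPS then triggered with ATP; secreted IL-1B measured as AlphaLISA emission at 615 nm; lower signal means less IL-1B release which is the wanted effect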
Method in brief: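 THP-1, 1 hr compound pre-incubation, then LPS 250 ng/mL + ATP 1.25 mM (final); 16 hr total with compound; IL-1B AlphaLISA, ex 680/em 615 nm; 11-point qHTS, up to 57.5 uM final.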

[17] = qHTS for Antimalaria activity screened against the NCATS CANVASS Library (AID 1347380); also: nearly all actives have a fitted effect of over 40% in size; also: potency is read from the fitted curve at half-maximal effect
Method in brief: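 Measures proliferation or cytotoxicity against Dd2 blood stages in 72 h cultures, 11-point qHTS dosing, with SYBR Green fluorescence as read-out; dihydroartemisinin titration served as control.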

[18] = Inflammasome Signaling qHTS Counterscreen: IL-1-beta AlphaLISA counterscreen against the NCATS CANVASS Library (AID 1347381);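 also: cell-free check with purified IL-1β in medium and no THP-1 cells; series mostly up to about 57 µM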
Method in brief: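 Here, no cellular stimulation occurs; compounds in an 11-point series meet 4 pg purified IL-1-beta directly. Bead-based AlphaLISA detection follows (1 h acceptor/antibody, then 30 min donor, dark, room temperature), with excitation at 680 nm.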

[19] = Cytotoxicity qHTS for assessment of Hepg2 cells membrane integrity screened against the NCATS CANVASS Library (AID 1347387)
Method in brief: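 Membrane damage in HepG2 monolayers was estimated from released LDH, measured with CytoTox-ONE (ex 560/em 590 nm), after 5 hr treatment across 0.59 nM - 46 uM final.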

[20] = qHTS for Activators of p53 Stress Response Pathway screened against the NCATS CANVASS Library (AID 1347388)
Method in brief: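 Beta-lactamase reporter driven by p53 response elements in HCT-116 cells, read as the 460 nm/530 nm emission ratio after CCF4 loading, following 16 h of exposure to an 11-point series. Cell viability was measured in the same wells by CellTiter-Glo luminescence.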

| SMILES | outcome [1] | outcome [2] | outcome [3] | outcome [4] | outcome [5] | outcome [6] | outcome [7] | outcome [8] | outcome [9] | outcome [10] | outcome [11] | outcome [12] | outcome [13] | outcome [14] | outcome [15] | outcome [16] | Potency [17] | outcome [18] | outcome [19] | outcome [20] |
| --- | --- | --- | --- | --- | --- | --- | --- | --- | --- | --- | --- | --- | --- | --- | --- | --- | --- | --- | --- | --- |
| O=C1C[C@@H]2OCC=C3CN4CC[C@]56c7ccccc7N1[C@H]5[C@H]2[C@H]3C[C@H]46 | inactive | inactive | inactive | inactive | inactive | inactive | inactive | inactive | inactive | inactive | inactive | inactive | inactive | inactive | inactive | inactive | 13 µM (active) | inactive | inactive | inactive |
| COc1ccc2[nH]cc(CCN)c2c1 | inactive | inactive | inactive |  | inactive | inactive | inactive | inactive | inactive | inactive | inactive | inactive | inactive | inactive | inactive | inactive | inactive | inactive | inactive | inactive |

— PubChem BioAssay (NCATS)
